Laboratory results taken from PubChem BioAssay AID1490 (National Center for Advancing Translational Sciences (NCATS), 2009).
Where “and” joins values, the source holds several entries; their conditions need not be identical. Equal values may be shown once. In all, about 310,000 compounds went through this assay and about 11,000 (3.5%) were called active. Another 4% or so got no clear call; they are omitted. This excerpt belongs to a sample that is enriched for actives. Unmarked numbers belong to inactive results. Calls come from the whole dose curve; as a rule, active = well fitted inhibition curve with a large enough effect; inconclusive = small, poorly fitted or top-dose-only effect, or another doubt; inactive = no such curve, though single readings can be large or run the other way.

Target: 4'-phosphopantetheinyl transferase ffp (Bacillus subtilis) (UniProt Q9F4F7)
Experiment: qHTS Assay for Inhibitors of Bacillus subtilis Sfp phosphopantetheinyl transferase (PPTase);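 note: the enzyme is Sfp with the accession as filed and its product quenches rhodamine fluorescence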;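 for largest response in the series, negative = inhibition: 0% = enzyme reaction without inhibitor and -100% = no enzyme wells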
Conditions: Biochemical Sfp PPTase activity
Summary of the method: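 Step 1, compound plus 15 nM Sfp-PPTase, 15 min, room temperature. Step 2, add rhodamine-CoA (5 uM) and BHQ-2-YbbR (12.5 uM). Step 3, read 525/598 nm fluorescence at 0 and 30 min.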
Potency is the fitted concentration of half-maximal effect.

| SMILES | largest response in the series, negative = inhibition | Potency |
| --- | --- | --- |
| COc1ccc(CCn2c(O)c(C=NCCCn3ccnc3)c(=O)[nH]c2=O)cc1OC | 15.8% | – |
| O=c1oc2ccccc2c(O)c1C(c1ccccc1O)c1c(O)c2ccccc2oc1=O | 9.81% | – |
| CC(=O)c1c(O)n(C2CCCCCC2)c(=O)[nH]c1=O | 6.22% | – |
| COc1cc2c(cc1OC)[C@@H]1C(=O)c3ccc(O)c(CC=C(C)C)c3OC1CO2 (some centres not stated) | 0.512% | – |
| CCC(C)C(=O)O[C@@H]1C[C@@]2(C)C(c3ccoc3)OC(=O)CC23OC2(C)O[C@@]14[C@@]1(C)C(CC(=O)OC)C5(C)CC1(O)C(O)(C5OC(=O)C1(C)OC1C)C(OC(C)=O)[C@@]34O2 (some centres not stated) | 3.31% | – |
| O=c1c2ccccc2nc(/C=C/c2ccc(F)cc2)n1-c1ccccc1O | -2% | – |
| CCCCCCCCc1[se]c2ccccc2c1Br | 14.5% | – |
| COc1ccccc1-c1[se]c2ccccc2c1I | -3.36% | – |
| CC(C)(O)c1[se]c2ccccc2c1I | -14.3% | – |
| O=P1(Oc2ccccc2)CC(O)C(O)C(COCc2ccccc2)O1 (configuration not stated) | -2.12% | – |
| COC([CH2][Hg])CNC(=O)c1ccccc1OCC(=O)O (configuration not stated) | – | 0.398 µM (active) |
| COC(=O)N(c1ccc(OC)cc1)P1(=S)OCCC(C)O1 (configuration not stated) | – | 12.6 µM (active) |
| O=C1NC(=O)N(Cc2ccco2)C(=O)/C1=C\c1ccc(-c2ccc(F)cc2)o1 | – | 31.6 µM (active) |
| CNP1(NC)=Nc2nn(-c3ccccc3)c(N)c2C(c2ccccc2)=N1 | 2.05% | – |
| O=C(N/N=C/c1c(O)n(C2CC2)c(=S)[nH]c1=O)c1ccccc1Cl | 9.37% | – |
| CC(=O)OC1C2CCC3C1(CC(O)[C@@]1(O)[C@@H](CC(O)C1(C)C)[C@]3(C)O)C[C@@]2(C)O (some centres not stated) | 6.04% | – |
| Cc1cccc(N2C(=O)NC(=O)/C(=C\c3cnn(-c4ccccc4)c3)C2=O)c1 | – | 39.8 µM (active) |
| Cc1ccc(N(C)C(=O)Oc2cccc3ccc(C)nc23)cc1 | 4.73% | – |
| CC(=C1C(=O)c2ccccc2C1=O)N1CCN(CCN=Cc2c(O)n(C)c(=O)n(C)c2=O)CC1 | 10.2% | – |
| CCOC(=O)C1(CCc2ccccc2)CCN(Cc2ccco2)CC1 | -10.9% | – |
| CN(C)C(=O)Oc1cc(=O)n2c3c(cccc13)CCC2 | 10.3% | – |
| CN(C)C(=O)Oc1ccc2c(c1)O/C(=C\c1ccccc1)C2=O | 2.07% | – |
| Cc1noc(C)c1CSc1nc2cc(S(=O)(=O)N3CCOCC3)ccc2o1 | – | 20 µM (active) |
| O=C(Cc1ccccc1)N1CCN(C2CCCCCC2)CC1 | -9.44% | – |
| CNC(C)[C@@H](O)c1ccccc1 (some centres not stated) | 20.7% | – |
| N#Cc1c(Cl)c(Cl)c(Cl)c(C#N)c1Cl | -8.59% | – |

| SMILES | largest response in the series, negative = inhibition | Potency |
| --- | --- | --- |
| C[C@]12O[C@H](C[C@@]1(O)C(=O)O)n1c3ccccc3c3c4c(c5c6ccccc6n2c5c31)CNC4=O | -2.27% | – |
| O=C1NC(=O)C(C/C=C/c2ccccc2)C(=O)N1 | – | 70.8 µM (active) |
| CC[N+]1(C)CCCC(OC(=O)C(O)(c2ccccc2)c2ccccc2)C1 (configuration not stated) | 15.8% and 11.5% | – |
| C/C=C1\C2C=C(C)CC1(N)c1ccc(=O)[nH]c1C2 (configuration not stated) | 24.3% | – |
| CC(C)Oc1cccc(C(=O)C2CCCN(C3CCOCC3)C2)c1 (configuration not stated) | 17.1% | – |
| CNC(=O)Nc1ccc(C(O)(C(=O)OC)C(F)(F)F)cc1 (configuration not stated) | 6.69% | – |
| Cc1cc(C=C2C(=O)NC(=O)NC2=O)c(C)n1-c1ccncc1 | – | 56.2 µM (active) |
| COc1ccccc1N=Nc1c(O)[nH]c(=S)[nH]c1=O | -20.4% | – |
| CN=C(NC#N)NCCSCc1nc[nH]c1C | 5.33% and -12.8% and 5.86% | – |
| C=CCN1C(=O)NC(=O)/C(=C/c2ccc(OCC(=O)Nc3ccc(C)cc3)cc2)C1=O | – | 35.5 µM (active) |
| Nc1ccc(-c2ccc(N)c(N)c2)cc1N | -2.55% | – |
| COc1cc(-n2c(=S)[nH]c3ccc(C)cc3c2=O)c(Cl)cc1Cl | 4.46% | – |
| CCN(CC)c1nc(C)cc(OP(=S)(OC)OC)n1 | 6.37% | – |
| C[C@]12CC[C@H](O)C[C@@H]1CC[C@H]1[C@H]2CC[C@]2(C)C(=O)CC[C@@H]12 | -1.51% and 34.7% and 1.49% | – |
| CN(C)P(=S)(Nc1ccccc1)C(Cl)(Cl)Cl (configuration not stated) | 10.7% | – |
| CN(C)CC1Oc2ccccc2OC1(O)c1ccccc1 (configuration not stated) | – | 39.8 µM (active) |
| O=C(CCN1CCCCC1)NCC(=O)Nc1ccc(Br)cc1C(=O)c1ccccc1 | -17.5% | – |
| CCCCCCCCCCCCN=C(N)N | -27% | – |
| COc1ccc(CN2C(=O)NC(=O)/C(=C\c3ccc(OC)c(OC)c3OC)C2=O)cc1 | – | 56.2 µM (active) |
| CCOC(=O)C(O)(c1ccc(NC(=O)c2ccco2)c(OC)c1)C(F)(F)F (configuration not stated) | 3.62% | – |
| CNC(=S)N/N=C1\C2CN3CCN(C2)CC1(c1ccccc1)C3 | -18% | – |
| O=Cc1cn(Cc2ccc(F)cc2Cl)c2ccccc12 | 0.0934% | – |
| O=C(O)CCn1cc(C=C2C(=O)NC(=S)NC2=O)c(-c2cccc(Br)c2)n1 | – | 25.1 µM (active) |
| Fc1cccc(F)c1CN1CCN(Cc2c(F)cccc2F)CC1 | 16% | – |
| c1csc(CN2CCCC3(CCNCC3)C2)n1 | 3.74% | – |
| CC(c1ccccc1)(c1ccccc1)c1ccncc1 | 5% | – |
